Experimental data: PubChem BioAssay AID1159580 (chemical genetic matrix, 2015)
About 2,000 (36%) of roughly 5,500 compounds were called active. About 18% were inconclusive and are not listed. Cut-off read from the data, not from the text of the source: active = normalized growth mostly below about 0.91 (no sharp cut-off); inconclusive = no clear call, values can overlap the other calls; inactive = mostly above about 0.92. Some of the results follow.

Experiment: chemical genetic growth profiling, strain panel (AID 1159580);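 note: tested at 20 µM; growth read once vehicle control cultures reached saturation at 30 °C; 1 = growth at the plate median or of vehicle wells; lower values mean less growth of the strain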
Conditions: growth OD
[1] = S. cerevisiae deletion strains, locus YAL013W, strain DEP1, active compounds read low
[2] = S. cerevisiae deletion strains, locus YBR229C, strain ROT2, active compounds read low
[3] = S. cerevisiae deletion strains, locus YCL061C, strain MRC1, active compounds read low
[4] = S. cerevisiae deletion strains, locus YDL101C, strain DUN1, active compounds read low
[5] = S. cerevisiae deletion strains, locus YDR150W, strain NUM1, active compounds read low
[6] = S. cerevisiae deletion strains, locus YEL061C, strain CIN8, active compounds read low
[7] = S. cerevisiae deletion strains, locus YGR078C, strain PAC10, active compounds read low
[8] = S. cerevisiae deletion strains, locus YGR229C, strain SMI1, active compounds read low
[9] = S. cerevisiae deletion strains, locus YHR030C, strain SLT2, active compounds read low
[10] = S. cerevisiae deletion strains, locus YHR087W, strain rtc3, active compounds read low
[11] = S. cerevisiae deletion strains, locus YJR043C, strain POL32, active compounds read low
[12] = S. cerevisiae deletion strains, locus YJR075W, strain HOC1, active compounds read low
[13] = S. cerevisiae deletion strains, locus YLR039C, strain RIC1, active compounds read low
[14] = S. cerevisiae deletion strains, locus YLR058C, strain SHM2 (second series), active compounds read low
[15] = S. cerevisiae deletion strains, locus YLR085C, strain ARP6, active compounds read low
[16] = S. cerevisiae deletion strains, locus YLR262C, strain YPT6, active compounds read low
[17] = S. cerevisiae deletion strains, locus YML094W, strain GIM5, active compounds read low
[18] = S. cerevisiae deletion strains, locus YMR219W, strain ESC1, active compounds read low
[19] = S. cerevisiae deletion strains, locus YMR263W, strain SAP30, active compounds read low
[20] = S. cerevisiae deletion strains, locus YMR307W, strain GAS1, active compounds read low
[21] = S. cerevisiae deletion strains, locus YNL153C, strain GIM3, active compounds read low
[22] = S. cerevisiae deletion strains, locus YNL298W, strain CLA4 (second series), active compounds read low
[23] = S. cerevisiae deletion strains, locus YNL322C, strain KRE1, active compounds read low
[24] = S. cerevisiae deletion strains, locus YNR030W, strain Alg12, active compounds read low
[25] = S. cerevisiae deletion strains, locus YPL055C, strain LGE1, active compounds read low
[26] = S. cerevisiae deletion strains, locus YPL241C, strain CIN2, active compounds read low
[27] = S. cerevisiae deletion strains, locus YPR135W, strain CTF4, active compounds read low

Measured: normalized growth

COC(=O)c1ccc(S(=O)(=O)N2CCC(C(N)=O)CC2)n1C
inactive: [1] 0.97 | [2] 1 | [3] 0.99 | [4] 0.97 | S. cerevisiae deletion strains, locus YDL134C, strain PPH21, active compounds read low 1.03 | [5] 0.881 | [6] 1.02 | [7] 0.989 | [8] 1 | [9] 1.05 | [10] 0.993 | [11] 0.983 | [12] 0.988 | S. cerevisiae deletion strains, locus YKL190W, strain CNB1, active compounds read low 1.02 | [13] 1.01 | [14] 0.991 | [15] 1.06 | [16] 1.03 | [17] 0.999 | [18] 0.99 | [19] 0.981 | [20] 1.05 | [21] 1.01 | [22] 1.06 | [23] 1 | [24] 1.04 | [25] 0.852 | [26] 1.02 | [27] 1

CCOC(=O)/C(C#N)=C(\Nc1ccc(C(=O)OCC)cc1)SC
active: [9] 0.815 | S. cerevisiae deletion strains, locus YLR113W, strain HOG1, active compounds read low 0.706 | S. cerevisiae deletion strains, locus YPL256C, strain CLN2, active compounds read low 0.751
inactive: S. cerevisiae deletion strains, locus YAR019C, strain CDC15, active compounds read low 0.982 | S. cerevisiae deletion strains, locus YBL105C, strain PKC1, active compounds read low 0.977 | S. cerevisiae deletion strains, locus YBR135W, strain CKS1, active compounds read low 0.98 | S. cerevisiae deletion strains, locus YBR136W, strain MEC1, active compounds read low 0.974 | S. cerevisiae deletion strains, locus YBR160W, strain CDC28, active compounds read low 0.98 | S. cerevisiae deletion strains, locus YDL017W, strain CDC7, active compounds read low 0.978 | S. cerevisiae deletion strains, locus YDL028C, strain MPS1, active compounds read low 0.984 | [4] 0.977 | S. cerevisiae deletion strains, locus YDL108W, strain KIN28, active compounds read low 0.972 | S. cerevisiae deletion strains, locus YDL132W, strain cdc53, active compounds read low 0.981 | S. cerevisiae deletion strains, locus YDL214C, strain PRR2, active compounds read low 0.929 | S. cerevisiae deletion strains, locus YDR052C, strain DBF4, active compounds read low 0.983 | S. cerevisiae deletion strains, locus YDR054C, strain cdc34, active compounds read low 0.984 | S. cerevisiae deletion strains, locus YDR226W, strain ADK1, active compounds read low 0.979 | S. cerevisiae deletion strains, locus YDR477W, strain SNF1, active compounds read low 0.954 | S. cerevisiae deletion strains, locus YER123W, strain YCK3, active compounds read low 0.91 | S. cerevisiae deletion strains, locus YER133W, strain GLC7, active compounds read low 0.945 | S. cerevisiae deletion strains, locus YFL009W, strain cdc4, active compounds read low 0.978 | S. cerevisiae deletion strains, locus YFL029C, strain CAK1, active compounds read low 0.982 | S. cerevisiae deletion strains, locus YFR003C, strain YPI1, active compounds read low 0.977 | S. cerevisiae deletion strains, locus YFR019W, strain FAB1, active compounds read low 0.968 | S. cerevisiae deletion strains, locus YFR028C, strain CDC14, active compounds read low 0.979 | S. cerevisiae deletion strains, locus YGR040W, strain KSS1, active compounds read low 0.946 | S. cerevisiae deletion strains, locus YGR052W, strain FMP48, active compounds read low 0.959 | S. cerevisiae deletion strains, locus YGR092W, strain DBF2, active compounds read low 0.947 | S. cerevisiae deletion strains, locus YHR079C, strain IRE1, active compounds read low 0.841 | S. cerevisiae deletion strains, locus YHR082C, strain KSP1, active compounds read low 0.998 | S. cerevisiae deletion strains, locus YHR205W, strain SCH9, active compounds read low 0.872 | S. cerevisiae deletion strains, locus YIL147C, strain SLN1, active compounds read low 0.98 | S. cerevisiae deletion strains, locus YJL095W, strain BCK1, active compounds read low 0.934 | S. cerevisiae deletion strains, locus YJL128C, strain PBS2, active compounds read low 0.913 | S. cerevisiae deletion strains, locus YJL157C, strain FAR1, active compounds read low 0.945 | S. cerevisiae deletion strains, locus YJR016C, strain ILV3, active compounds read low 0.99 | S. cerevisiae deletion strains, locus YJR066W, strain TOR1 (second series), active compounds read low 0.941 | S. cerevisiae deletion strains, locus YJR066W, strain TOR1, active compounds read low 0.985 | S. cerevisiae deletion strains, locus YKL048C, strain ELM1, active compounds read low 0.921 | S. cerevisiae deletion strains, locus YKL067W, strain YNK1, active compounds read low 0.928 | S. cerevisiae deletion strains, locus YKL101W, strain HSL1, active compounds read low 0.908 | S. cerevisiae deletion strains, locus YKL193C, strain SDS22, active compounds read low 0.984 | S. cerevisiae deletion strains, locus YKL203C, strain TOR2, active compounds read low 0.977 | S. cerevisiae deletion strains, locus YLR133W, strain CKI1, active compounds read low 0.953 | S. cerevisiae deletion strains, locus YLR403W, strain SFP1, active compounds read low 0.954 | S. cerevisiae deletion strains, locus YML070W, strain DAK1, active compounds read low 0.909 | S. cerevisiae deletion strains, locus YMR001C, strain CDC5, active compounds read low 0.981 | S. cerevisiae deletion strains, locus YMR205C, strain PFK2 (second series), active compounds read low 0.949 | S. cerevisiae deletion strains, locus YMR277W, strain FCP1, active compounds read low 0.983 | S. cerevisiae deletion strains, locus YNL006W, strain LST8, active compounds read low 0.98 | S. cerevisiae deletion strains, locus YNL020C, strain ARK1, active compounds read low 0.944 | S. cerevisiae deletion strains, locus YNL161W, strain CBK1, active compounds read low 0.978 | S. cerevisiae deletion strains, locus YNL183C, strain NPR1, active compounds read low 0.948 | S. cerevisiae deletion strains, locus YNL207W, strain RIO2, active compounds read low 0.975 | S. cerevisiae deletion strains, locus YNL222W, strain SSU72, active compounds read low 0.982 | S. cerevisiae deletion strains, locus YNL307C, strain MCK1 (second series), active compounds read low 0.931 | S. cerevisiae deletion strains, locus YOL078W, strain AVO1, active compounds read low 0.994 | S. cerevisiae deletion strains, locus YOL136C, strain PFK27, active compounds read low 0.912 | S. cerevisiae deletion strains, locus YOR061W, strain CKA2, active compounds read low 0.949 | S. cerevisiae deletion strains, locus YOR119C, strain RIO1, active compounds read low 1.02 | S. cerevisiae deletion strains, locus YOR231W, strain MKK1, active compounds read low 0.864 | S. cerevisiae deletion strains, locus YOR329C, strain SCD5, active compounds read low 0.98 | S. cerevisiae deletion strains, locus YPL031C, strain PHO85, active compounds read low 0.957 | S. cerevisiae deletion strains, locus YPL153C, strain RAD53, active compounds read low 0.954 | S. cerevisiae deletion strains, locus YPL204W, strain HRR25, active compounds read low 0.948 | S. cerevisiae deletion strains, locus YPL209C, strain IPL1, active compounds read low 0.982 | S. cerevisiae deletion strains, locus YPR025C, strain CCL1, active compounds read low 0.979 | S. cerevisiae deletion strains, locus YPR106W, strain ISR1, active compounds read low 0.978 | S. cerevisiae deletion strains, locus YPR111W, strain DBF20, active compounds read low 0.947 | S. cerevisiae deletion strains, strain NNK1, active compounds read low 0.959 | S. cerevisiae deletion strains, strain TSCII, active compounds read low 0.984

CCOC(=O)c1ccc(NC(N)=S)cc1
inactive: [1] 1.01 | [2] 1.01 | [3] 0.994 | [4] 0.994 | [5] 0.941 | [6] 0.998 | [7] 0.993 | [8] 1 | [9] 1.03 | [10] 0.992 | [11] 0.997 | [12] 0.956 | [13] 1.01 | [14] 0.998 | [15] 0.974 | [16] 1.05 | [17] 0.966 | [18] 0.998 | [19] 0.935 | [20] 0.935 | [21] 0.979 | [22] 1 | [23] 1.01 | [24] 1 | [25] 0.949 | [26] 0.986 | [27] 0.968 | S. cerevisiae strains, strain wild type, active compounds read low 1.01

CCOC(=O)c1ccc(NC(=O)CCC(=O)O)cc1
inactive: [1] 0.994 | [2] 0.983 | [4] 0.978 | [5] 0.99 | [6] 0.99 | [7] 0.99 | [9] 1.07 | [10] 0.982 | [11] 1.01 | [12] 1 | [13] 1.06 | [14] 0.987 | [15] 1.02 | [16] 1.05 | [17] 1 | [18] 0.991 | [19] 0.981 | [20] 1.01 | [21] 1.01 | [22] 1.01 | [23] 0.989 | [24] 1.02 | S. cerevisiae deletion strains, locus YOL006C, strain TOP1, active compounds read low 1.04 | [25] 1 | [26] 1.01 | [27] 1.13

O=C1N(c2ccccc2)c2ccccc2C1(Cc1ccncc1)Cc1ccncc1
inactive: S. cerevisiae deletion strains, locus YAL040C, strain CLN3, active compounds read low 1.01 | S. cerevisiae deletion strains, locus YCL061C, strain MRC1 (second series), active compounds read low 1.01 | [5] 1 | S. cerevisiae deletion strains, locus YDR363W, strain ESC2, active compounds read low 1.03 | S. cerevisiae deletion strains, locus YER002W, strain NOP16, active compounds read low 0.988 | [12] 1.02 | [20] 0.997 | S. cerevisiae deletion strains, locus YNL175C, strain NOP13, active compounds read low 0.996 | S. cerevisiae deletion strains, locus YNL197C, strain WHI3, active compounds read low 0.997 | S. cerevisiae deletion strains, locus YNL224C, strain SQS1, active compounds read low 1 | [23] 1.03 | S. cerevisiae deletion strains, locus YOR083W, strain WHI5 (second series), active compounds read low 1.02 | [25] 1.03 | [26] 0.995
